Shown are actives, neighbours in structure and some others; about 7.7% of the full set was active somewhere.
FMDV inh: foot and mouth disease virus antiviral activity; FMDV antiviral cell-based qHTS; Potency, µM (doses to about 57.9 µM), for the others: at the highest dose activity change, negative = inhibition, hits mostly inhibitors; hit rate 1.2% among 410,000; AID 1159524; calls by dose curve; tested in HEK293T cells; also: read-out not given here; potency is read from the fitted curve at half-maximal effect; nearly all actives have a fitted effect of over 45% in size
FBPA Giardia inh: Giardia lamblia aldolase inhibition. Potency, µM (highest dose often 59.6 µM), without a hit: at the highest dose activity, negative = inhibition, actives largely listed as inhibitors. hit rate 0.71% among 290,000. purified Giardia FBPA; also: potency is read from the fitted curve at half-maximal effect; nearly all actives have a fitted effect of over 55% in size
Target sequence (A8B2U2 whole entry, looked up): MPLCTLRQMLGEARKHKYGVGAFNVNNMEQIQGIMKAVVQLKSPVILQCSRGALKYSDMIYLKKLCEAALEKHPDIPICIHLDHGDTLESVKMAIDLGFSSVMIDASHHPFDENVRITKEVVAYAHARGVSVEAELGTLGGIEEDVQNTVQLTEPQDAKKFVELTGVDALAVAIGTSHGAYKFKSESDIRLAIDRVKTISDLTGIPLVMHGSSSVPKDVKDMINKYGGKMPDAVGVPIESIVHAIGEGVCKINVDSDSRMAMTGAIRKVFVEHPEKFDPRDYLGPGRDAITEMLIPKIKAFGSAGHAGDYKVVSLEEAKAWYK
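Giardia FBPA (40 nM reagent) was preincubated 10 min at RT with compound (up to 57.5 uM final), then substrate plus GAPDH/TPI/NAD/arsenate coupling system with diaphorase/resazurin was added; resorufin fluorescence (525/598 nm) was read after 20 min.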
TbPYK inhibitor: T. brucei pyruvate kinase inhibition; Q57TT1; TbPYK enzyme, Kinase-Glo Plus ATP luminescence, 45 min; Potency, µM (doses to about 76.8 µM), inactives show at the top dose activity, negative = inhibition, most hits filed as inhibitors; hit rate 0.12% among 410,000; AID 624173; also: potency is read from the fitted curve at half-maximal effect; nearly all actives have a fitted effect of over 50% in size
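T. brucei PYK with substrate was exposed to pin-transferred compounds across a concentration series, then started with 130 uM ADP (final). After 45 min at room temperature, Kinase-Glo Plus luminescence was read, normalized and curve-fitted.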
Sm TGR block: blocks Schistosoma mansoni thioredoxin glutathione reductase; Q962Y6; purified TGR, DTNB reduction, TNB absorbance 405 nm; Potency, µM (top dose mostly 114 µM), for inactives: at the top dose activity change, negative = inhibition, actives largely listed as inhibitors; hit rate 3% among 360,000; also: potency is read from the fitted curve at half-maximal effect; nearly all actives have a fitted effect of over 60% in size
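TGR 20 nM + NADPH 100 uM (dispensed conc.), cpd preinc 15 min RT; start with NADPH (500 uM addition) then DTNB (15 mM addition). Kinetic TNB absorbance, 405 nm filter. Four-parameter Hill fit across titration.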
HCMV antiviral: human cytomegalovirus inhibition. activity change, negative = inhibition, % at 57.5 µM. AID 1259415. HFF cells, HCMV-luciferase reporter, 72 h; active compounds read low. hit rate 4.5% among 410,000; in the data active = activity change below about -60%; inconclusive = no clear call, values can overlap the other calls; inactive = above about -39%
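Luciferase read-out from HCMV-luciferase-infected HFFs (MOI 1 PFU/cell) 72 h post infection at 37C; compounds added after 16 h cell attachment; activity normalized between buffer-only basal and Salinomycin (10uM) inhibitor controls.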
RE007 growth inh: less growth of the S. pombe RE007 Vpr strain; S. pombe RE007 Vpr strain, BacTiter-Glo ATP luminescence, 24 h; Potency, µM (highest dose often 92.2 µM), without a hit: at the top dose activity change, negative = less growth, usual class: inhibitors; hit rate 0.21% among 360,000; AID 651644; active = well fitted falling curve with a large enough effect; inconclusive = small, poorly fitted or top-dose-only effect; inactive = no such curve, though single readings can be large or run the other way; also: potency is read from the fitted curve at half-maximal effect; nearly all actives have a fitted effect of over 50% in size
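Fission yeast RE007 carrying one integrated HIV-1 vpr copy, seeded at OD 0.01 in PMG+AL medium with 23 nL pinned compound. Grown 24 h at 30 degrees; viability read by BacTiter-Glo luminescence after 5 min.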
An asterisk follows results filed as active; ? = inconclusive; / = no result given; [ ] = another dose, or the depositor's remark. Unless noted, calls follow the shape of the dose curve; as a rule, active = well fitted curve in the direction sought with a large enough effect; inconclusive = small, poorly fitted or top-dose-only effect, or another doubt; inactive = no such curve, though single readings can be large; an effect the other way counts as inactive or inconclusive. % is scaled to controls: 0 for no effect and ±100 for the full control effect.

SMILES	FMDV inh	FBPA Giardia inh	TbPYK inhibitor	Sm TGR block	HCMV antiviral	RE007 growth inh
O=c1c(-c2ccc(F)cc2)nc2cnc(N3CCNCC3)nc2n1C1CC1	-5%	1%	/	/	/	/
CC1=CC(=O)C=CC1=Nc1ccc(N(C)C)cc1	3%	/	35µM*	/	?	-9%[18.4 µM]
C=CCOC(=O)c1cc(-c2ccc(/C=C3\C(=O)NC(=O)C(C#N)=C3C)o2)ccc1Cl	?	?	-11%	7.9µM*	2	40µM*
C/C(=N/NC(=O)OC(C)(C)C)c1ccco1	20%	-2%	-9%	-20%	42	2%
CCOC(=O)c1cccc(NC(=O)Cn2c(=O)nc(-c3ccccc3F)c3cc(Cl)ccc32)c1	3%	/	-10%	0%	24	/
COc1ccc(S(=O)(=O)NCCc2sc3nc(-c4ccc(C)cc4)nn3c2C)cc1F	-20%	/	-1%	24%	-74*	/
S=C(NCc1ccccc1)Nc1cccc2cnccc12	?	-22%	-8%	?	-87*	2%
CC(=O)C1=C(C)NC(SCC(=O)c2ccc(Cl)cc2Cl)=C(C#N)C1c1ccco1 (stereo unspecified)	/	?	-23%	0%	-68*	5%
COc1ccc(CN(C(=O)/C=C/C(=O)c2ccc(OC)cc2O)C(C(=O)NC2CCCCC2)c2ccncc2)cc1 (stereo unspecified)	2%	-18%	-4%	-5%	-84*	-9%
COc1cccc(Nc2nnc(SCc3cc([N+](=O)[O-])cc4c3OCOC4)s2)c1	16µM*	2%	-6%	2%	-10	-12%
CC1=NOC(=O)/C1=C/c1ccc(O)cc1	-10%	-12%	-30%	?	-12	-15%
COc1ccc(S(=O)(=O)NCCc2c(C)nn(C)c2Oc2ccccc2)cc1	-3%	5%	-3%	-10%	-19	5%
COc1ccc(NC(=O)CSc2nnc(-c3ccccc3)n2Cc2ccco2)c(OC)c1	0%	-4%	-2%	-21%[11.4 µM]	52	12%
COc1ccc(-c2cc(C(F)F)n3ncc(C(=O)n4ccnc4C)c3n2)cc1	14µM*	2%	-5%	89µM*	145	0%
CS(=O)(=O)c1ncc(Cl)c(C(=O)Nc2ccc(OC(F)F)cc2)n1	20µM*	3%	5%	7.9µM*	/	-15%
CCOc1cc(CNc2ccc3c(c2)CCC3)ccc1O	-20%	-25%	-6%	?	65	-12%
COc1cccc(CNC(=O)C2CCN(Cc3cc4ccccc4n3Cc3ccc(C)cc3)CC2)c1	-27%	/	4%	7%	10	/
COc1cccc(NS(=O)(=O)c2ccc(S(=O)(=O)N3CCCC3)cc2)c1	-5%	/	-7%	1%	-25	3%
O=C(/C=C/c1ccc(Cl)cc1Cl)Nc1ccc(CN2CCOCC2)cc1	?	5%	3%	-1%	-86*	7%
C=CCN1C(c2cccc(C(F)(F)F)c2)=CS/C1=C(/C#N)c1nnc(N2CCOCC2)n1-c1ccccc1	-27%	-17%	-5%	-21%	?	/
CCOC(=O)c1c(C)n(-c2ccc(OC)cc2)c2ccc(OC(=O)COc3ccccc3)cc12	4%	/	2%	5%	?	/
COCCCNC(=O)C1CCCN(c2nn3cc(-c4ccc(C)cc4)nc3s2)C1 (stereo unspecified)	-1%	/	3%[15.4 µM]	-3%	0	/
CC(C)(C)c1ccc(-c2cn(-c3ccc(Br)cc3)c3[n+]2CCCS3)cc1	?	0%	-8%	3%	-98*	5%
CCCCNC(=O)C(C)(C)n1cc(NC(=O)c2cc(C)oc2C)cn1	/	/	/	/	3	/
O=C(Nc1cccc2c1CCCC2)c1ccc(Cl)c([N+](=O)[O-])c1	25µM*	-9%	2%	3%	-26	8%
SMILES	FMDV inh	FBPA Giardia inh	TbPYK inhibitor	Sm TGR block	HCMV antiviral	RE007 growth inh
COc1ccc(N2CCN(C(=O)c3ccc(CS(=O)c4cccc(Cl)c4)o3)CC2)cc1 (stereo unspecified)	?	/	-15%	/	-73*	-2%
CC(=O)Nc1c(C)ccc([N+](=O)[O-])c1C	-8%	/	-2%	/	-19	2%
Cc1cc(C)c(C(=O)CSc2nnc(N)s2)cc1C	6%	-1%	-16%	4%	8	8%
Cc1c(C(=O)OCC2CCCO2)[nH]c2c1C(=O)CC(c1ccco1)C2 (stereo unspecified)	0%	-8%	-10%	?	/	3%
CC(=O)Nc1ccc(OCC(=O)Nc2ccc(Cl)c(S(=O)(=O)N3CCOCC3)c2)cc1	/	/	/	/	-71*	/
CCc1ccc(-c2cn3nc(C)c(C)nc3n2)cc1	-46%	5%	-15%	-18%	-87*	-24%
O=[N+]([O-])c1cc(CN2CCCC2)c2cccnc2c1O	-1%	18µM*	2%	-29%	/	-9%
CN1CCN(c2ncc3nc(-c4cccc(C#N)c4)c(=O)n(CCC#N)c3n2)CC1	-13%	0%	/	/	/	/
O=C(O)CC(SCC(=O)Nc1ccc(Cl)c(S(=O)(=O)N2CCOCC2)c1)C(=O)O (stereo unspecified)	2%	-7%	4%	7%	-30	7%
O=C(Nc1ccc(Cl)cc1)Nc1nnc(CSCc2ccccc2Cl)s1	?	4%	-4%	-8%	-91*	-17%
Cc1nc2c(=O)n(C)c(=O)n(C)c2nc1Cl	?	14%	3%	6.3µM*	-103*	-24%
CCc1cccc(C)c1NC(=O)c1cnn(-c2ccc(F)cc2)c1-n1cccc1	-27%	/	0%	0%	-10	/
COc1ccc(N2CCN(C(=O)c3ccc(COc4ccc([N+](=O)[O-])cc4)o3)CC2)cc1	28µM*	-4%	-7%	-12%	?	-6%
O=S(=O)(Nc1ccc(-c2ccc(N3CCCCCC3)nn2)cc1)c1ccc(C(F)(F)F)cc1	19%	/	2%	-7%	21	/
COc1ccc(CCNC(=O)C(=O)Nc2ccc(C)cc2)cc1OC	-24%	/	5%	1%	-4	/
COc1cc2nc(N(C)C)c(CNCCc3c[nH]c4ccccc34)cc2c(OC)c1OC	0%	/	/	/	/	/
CC(=O)c1cccc(-c2ccc3c(c2)C(C)(Cc2ccccc2C#N)C(=O)N3)c1 (stereo unspecified)	-10%	/	7%	/	-66*	9%
COC(=O)c1cc2c(c3c4ccccc4n(S(=O)(=O)c4ccccc4)c13)C(=O)N(Cc1ccc(N(C)C)cc1)C2	/	/	/	/	-14	/
Cc1ccc(NC(=O)c2ccc(Br)o2)cc1S(=O)(=O)N(C)C	4%	0%	-4%	?	33	-18%

Screening results: PubChem BioAssay, National Center for Advancing Translational Sciences (NCATS)
